Our source for the z-score and composite z-score values is PubChem BioAssay.

Activity calls are given as the source filed them.

Assay [1] addresses NADPH oxidase 4 (Homo sapiens) (UniProt Q9NPH5). Briefly: compounds shifting NOX4 Amplex Red fluorescence – cell-based, HEK293-NOX4, tetracycline-induced, NOX inhibitor project, primary screen (AID 1160). To be noted: HEK293-NOX4, Amplex Red H2O2 fluorescence, 45 min; higher = more signal, called active from +8 up or from −8 down.
Assay [2] addresses NADPH oxidase 5 (Homo sapiens) (UniProt Q96PH1). Briefly: compounds shifting NOX5 Amplex Red fluorescence – cell-based, HEK293-NOX5, NOX inhibitor project, primary screen (AID 1161). The following applies: HEK293-NOX5, ionomycin, 45 min, higher = more signal.
Assay [3] in a line: compound effects on lung adenocarcinoma cell viability – A549, calcein-AM fluorescence, 48 h, basal, profiling panel (AID 1162). Note: test concentration not given here. The following applies: higher = more signal.
A short description of assay [4]: compound effects on differentiated 3T3-L1 adipocyte viability – cell-based, 3T3-L1 adipocytes, calcein-AM fluorescence, 48 h, basal, profiling panel (AID 1163). Note: test concentration not given here. The following applies: 3T3-L1 adipocytes viability, higher = more signal.
Assay [5] is described as follows: compound effects on hepatocellular carcinoma cell viability – HepG2, calcein-AM fluorescence, 48 h, basal, profiling panel (AID 1164). Note: test concentration not given here. The following applies: higher = more signal.
Assay [6] in a line: compound effects on multiple myeloma cell viability – MM1S, calcein-AM fluorescence, 48 h, basal, profiling panel (AID 1165).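 Note: viability of MM1S multiple myeloma cells under basal unstimulated conditions; test concentration not given here.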 To be noted: higher = more signal.
Assay [7] is described as follows: calcein-AM signal in unstimulated myeloma cells – cell-based, calcein-AM fluorescence, 48 h, PK04 Diversity Set, profiling panel (AID 1166).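 Note: cells grown under basal conditions without added stimulus; test concentration not given here.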 To be noted: RPMI8226 myeloma viability, higher = more signal.
Assay [8] can be described thus: JC-1 mitochondrial signal, unstimulated HepG2 cells – cell-based, JC-1 fluorescence, 24 h, 100 nL compound, profiling panel (AID 1167). Note: test concentration not given here. The following applies: HepG2 mitochondrial potential, higher = more signal.
A short description of assay [9]: JC-1 mitochondrial signal, unstimulated adipocytes – cell-based, JC-1 fluorescence, 3T3-L1 adipocytes, 24 h, 100 nL compound, profiling panel (AID 1168). Note: test concentration not given here. To be noted: JC-1 mitochondrial fluorescence, higher = more signal, called active from +8 up or from −8 down.
Assay [10] is described as follows: JC-1 mitochondrial signal, unstimulated myeloma cells – cell-based, JC-1 fluorescence, RPMI8226, 24 h, 100 nL compound, profiling panel (AID 1169). Note: test concentration not given here. To be noted: JC-1 mitochondrial potential fluorescence, higher = more signal.
A short description of assay [11]: JC-1 mitochondrial signal, unstimulated MM1S myeloma – cell-based, JC-1 fluorescence, 24 h, 100 nL compound, profiling panel (AID 1170). Note: test concentration not given here. To be noted: MM1S mitochondrial potential, higher = more signal.
Assay [12] in a line: resazurin metabolic signal in A549 cells – cell-based, resazurin fluorescence, 24 h, PK04 Diversity Set, profiling panel (AID 1171). Note: test concentration not given here. To be noted: A549 viability, higher = more signal, called active from +8 up or from −8 down. On the technique in general: The colour change of resazurin is a common sign of viable cells or microbes.
Assay [13] is described as follows: resazurin metabolic signal in HepG2 cells – cell-based, resazurin fluorescence, 24 h, PK04 Diversity Set, profiling panel (AID 1172). Note: test concentration not given here. To be noted: HepG2 viability, higher = more signal.
Assay [14] can be described thus: budding yeast growth changes without added modifier – OD600, strain BY4716, 24 h, basal condition, primary screen (AID 1173). The following applies: S. cerevisiae BY4716 growth, OD600, 24 h; higher = more signal, called active from +8 up or from −8 down.
A short description of assay [15]: viability profiling in MM1S myeloma cells – cell-based, resazurin fluorescence, basal, 24 h, PK04 Diversity Set, profiling panel (AID 1174). Note: test concentration not given here. The following applies: higher = more signal, called active from +8 up or from −8 down.
Assay [16] deals with Dihydroorotate dehydrogenase (quinone), mitochondrial (Plasmodium falciparum (isolate 3D7)) (UniProt Q08210). In words: inhibition of P. falciparum DHODH – biochemical, C-terminal His tag, absorbance 600 nm, primary screen (AID 1175).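 Note: recombinant parasite enzyme with a five histidine tag at its C terminus; test concentration not given here.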 To be noted: PfDHODH enzyme, DCIP absorbance 600 nm; higher = more signal, called active from +8 up or from −8 down.
Assay [17] is described as follows: growth modulation of vineyard yeast isolate – strain RM11-1a, OD600, basal, 24 h, primary screen (AID 1177).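 Note: cultures grown under basal conditions with no added stressor; test concentration not given here.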 The following applies: S. cerevisiae RM11-1a growth, OD600, 24 h; higher = more signal, called active from +8 up or from −8 down.
A short description of assay [18]: growth of efflux-deficient E. coli DRC39 – strain DRC39, OD650, 24 h, E. coli filamentation inducers, primary screen (AID 1178).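 Note: growth measured as culture turbidity by optical density at 650 nm; test concentration not given here.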 The following applies: E. coli DRC39 acrAB, higher = more signal, called active from +8 up or from −8 down.
Assay [19] is described as follows: growth of efflux-deficient E. coli DRC39 – strain DRC39, OD650, 48 h, E. coli filamentation inducers, primary screen (AID 1179).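 Note: screen aims at cell division blockers that make cells filament.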 The following applies: E. coli DRC39 delta-acrAB growth, higher = more signal, called active from +8 up or from −8 down.
Assay [20] is described as follows: viability profiling in RPMI8226 myeloma cells – cell-based, resazurin fluorescence, basal, 24 h, PK04 Diversity Set, profiling panel (AID 1180).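 Note: RPMI8826 multiple myeloma cell line at 5000 cells per well; test concentration not given here.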 The following applies: higher = more signal.

Sequence of NADPH oxidase 5 (Homo sapiens) (Q96PH1 whole entry, looked up): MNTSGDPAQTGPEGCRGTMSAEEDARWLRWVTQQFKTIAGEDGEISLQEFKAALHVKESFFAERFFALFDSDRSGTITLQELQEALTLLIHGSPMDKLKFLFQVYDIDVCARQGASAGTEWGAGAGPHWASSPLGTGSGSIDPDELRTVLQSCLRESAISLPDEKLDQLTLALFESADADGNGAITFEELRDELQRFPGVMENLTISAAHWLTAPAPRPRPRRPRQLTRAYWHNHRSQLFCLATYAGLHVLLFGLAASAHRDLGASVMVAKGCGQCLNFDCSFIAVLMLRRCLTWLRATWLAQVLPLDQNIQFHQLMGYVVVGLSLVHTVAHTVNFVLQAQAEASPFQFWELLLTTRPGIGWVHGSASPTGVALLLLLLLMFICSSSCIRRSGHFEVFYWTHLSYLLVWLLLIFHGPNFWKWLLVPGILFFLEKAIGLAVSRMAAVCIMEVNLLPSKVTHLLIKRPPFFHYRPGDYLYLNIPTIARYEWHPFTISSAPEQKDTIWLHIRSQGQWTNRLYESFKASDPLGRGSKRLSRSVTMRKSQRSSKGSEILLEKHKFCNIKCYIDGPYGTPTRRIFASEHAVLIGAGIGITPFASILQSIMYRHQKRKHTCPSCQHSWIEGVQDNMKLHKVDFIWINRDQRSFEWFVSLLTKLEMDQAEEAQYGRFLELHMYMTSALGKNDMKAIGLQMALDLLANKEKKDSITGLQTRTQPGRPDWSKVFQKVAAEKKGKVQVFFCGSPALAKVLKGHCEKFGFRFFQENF
Sequence of Dihydroorotate dehydrogenase (quinone), mitochondrial (Plasmodium falciparum (isolate 3D7)) (Q08210 whole entry, looked up): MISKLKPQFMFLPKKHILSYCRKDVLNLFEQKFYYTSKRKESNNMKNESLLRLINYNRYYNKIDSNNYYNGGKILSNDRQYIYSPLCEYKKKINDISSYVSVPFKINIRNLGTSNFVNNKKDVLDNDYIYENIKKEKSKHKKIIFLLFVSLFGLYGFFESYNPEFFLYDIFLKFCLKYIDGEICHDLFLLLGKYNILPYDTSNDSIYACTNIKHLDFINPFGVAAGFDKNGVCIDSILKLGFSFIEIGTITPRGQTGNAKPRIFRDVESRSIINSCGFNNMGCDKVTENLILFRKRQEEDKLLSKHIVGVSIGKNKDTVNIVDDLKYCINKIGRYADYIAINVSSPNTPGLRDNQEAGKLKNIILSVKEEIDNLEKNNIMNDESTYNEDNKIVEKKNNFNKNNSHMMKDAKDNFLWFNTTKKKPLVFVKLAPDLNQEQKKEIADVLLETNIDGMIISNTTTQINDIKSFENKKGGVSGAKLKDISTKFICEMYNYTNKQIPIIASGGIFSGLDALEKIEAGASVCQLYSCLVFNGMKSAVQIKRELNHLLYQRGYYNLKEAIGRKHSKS
Sequence of NADPH oxidase 4 (Homo sapiens) (Q9NPH5 whole entry, looked up): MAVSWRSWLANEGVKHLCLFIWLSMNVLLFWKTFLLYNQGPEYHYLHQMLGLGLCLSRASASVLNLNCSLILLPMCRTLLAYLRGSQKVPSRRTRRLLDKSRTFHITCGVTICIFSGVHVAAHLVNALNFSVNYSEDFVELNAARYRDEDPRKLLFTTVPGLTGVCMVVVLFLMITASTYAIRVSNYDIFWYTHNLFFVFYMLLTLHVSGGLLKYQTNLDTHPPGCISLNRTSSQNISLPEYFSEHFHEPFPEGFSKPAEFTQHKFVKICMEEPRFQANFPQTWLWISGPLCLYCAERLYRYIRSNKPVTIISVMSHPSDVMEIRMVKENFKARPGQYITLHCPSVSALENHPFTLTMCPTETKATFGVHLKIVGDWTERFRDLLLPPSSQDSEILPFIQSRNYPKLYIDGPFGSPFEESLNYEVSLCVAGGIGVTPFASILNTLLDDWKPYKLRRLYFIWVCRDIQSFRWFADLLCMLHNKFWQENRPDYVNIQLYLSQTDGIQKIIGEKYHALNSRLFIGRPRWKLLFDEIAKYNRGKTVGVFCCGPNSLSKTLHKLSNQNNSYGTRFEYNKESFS

As to `COCCOC(=O)N1C(=O)[C@@]2(c3cc(C#CCNC(N)=O)ccc31)[C@H](c1ccccc1OCCO)N1[C@H](c3ccccc3)[C@H](c3ccccc3)OC(=O)[C@H]1[C@@H]2C(=O)Nc1nc2ccccc2s1`, the z-score in assay [1] was 1.5 (inactive); in assay [2], 1.25; in [3], 0.323; in [4] it was 1.32; in assay [5], -0.272; in assay [6], -1.56. Further, the z-score in [7] is 0.501; in assay [8] it was -2.92; in assay [9], 1.04 (inactive); in assay [10], -1.06; in assay [11] it was -1.32; in [12] it was 0.627 (inactive). Besides, the z-score in assay [13] was 0.0177; in assay [14], -0.267 (inactive); in assay [15] it was 1.22 (inactive); in [17], 1.17 (inactive); in assay [18], -0.17 (inactive); in assay [19], 0.599 (inactive). In assay [20], the z-score is 1.39. Further, in assay [16], the composite z-score is -0.183 (inactive).
For `C=C(C(=O)CC[C@H](OC(C)=O)c1ccc(CO)o1)C(C)C`, the z-score is 0.382 (inactive) in [1]; -0.706 in assay [2]; -0.708 in [3]; 2.11 in assay [4]; -1.14 in assay [5]; -2.73 in assay [6]. Also, the z-score in assay [7] is -0.639; in assay [8], 0.672; in assay [9], 2.3 (inactive); in [10], -0.378; in assay [11], 0.548; in [12] it was -0.158 (inactive). Further, the z-score is 0.0204 in assay [13]; -0.273 (inactive) in assay [14]; 0.0516 (inactive) in assay [15]; -0.487 (inactive) in assay [17]; 1.63 (inactive) in [18]; 0.359 (inactive) in assay [19]. The z-score in [20] amounted to 0.739. In addition, the composite z-score in assay [16] was -0.969 (inactive).
In the case of `O=c1n(-c2ccccc2)c(=O)n2n1CC(COc1ccccc1)=C1[C@@H](CCc3ccccc3)OB(O)C[C@@H]12`, the z-score is -0.0712 (inactive) in assay [1]; -1.03 in assay [2]; 1.81 in [3]; 0.0728 in assay [4]; -0.28 in assay [5]; -0.0893 in [6]. Further, the z-score is -0.364 in assay [7]; -0.251 in [8]; 1.31 (inactive) in assay [9]; -0.555 in assay [10]; 0.615 in assay [11]; -0.665 (inactive) in assay [12]. Moreover, the z-score in assay [13] was 0.312; in [14], -2.19 (inactive); in [15] it was -0.933 (inactive); in assay [17], -0.424 (inactive); in assay [18] it was 2.4 (inactive); in assay [19], 1.4 (inactive). Besides, the z-score in [20] is -0.672. For the same molecule, in assay [16], the composite z-score is 0.91 (inactive).
For the molecule `CO[C@H]1O[C@H](CO)[C@@H](OC(=O)Nc2ccccc2)[C@H](OC(=O)Nc2ccccc2-c2ccccc2)[C@@H]1OC(=O)Nc1ccccc1-c1ccccc1`, the z-score in assay [1] was 0.697 (inactive); in [2], 0.306; in assay [3] it was -1.01; in assay [4], 0.195; in [5], -1.35; in assay [6], -1.09. In addition, the z-score in assay [7] was -1.33; in assay [8], -0.629; in assay [9] it was 2.01 (inactive); in assay [10] it was -0.947; in assay [11] it was 0.15; in assay [12], -2.22 (inactive). The z-score was -0.342 in assay [13]; -0.954 (inactive) in assay [14]; -1.15 (inactive) in assay [15]; 2.16 (inactive) in assay [17]; -0.233 (inactive) in [18]; -0.3 (inactive) in assay [19]. The molecule further displayed a z-score in assay [20] of -0.447. For the same molecule, the composite z-score in assay [16] is -1.33 (inactive).
Turning to `COC(=O)C(CC#Cc1ccc2c(c1)[C@]1(C(=O)N2)[C@H](c2ccccc2OCCO)N2[C@H](c3ccccc3)[C@H](c3ccccc3)OC(=O)[C@H]2[C@@H]1C(=O)N1CCCCCCC1)C(=O)OC`, the z-score in [1] was 0.68 (inactive); in [2], 2.04; in assay [3] it was 0.447; in [4] it was 1.89; in assay [5] it was -0.0172; in assay [6] it was 0.578. For the same molecule, the z-score in assay [7] was -0.576; in assay [8], 0.87; in assay [9], -0.239 (inactive); in assay [10], -0.395; in assay [11] it was -1.32; in assay [12], 1.9 (inactive). The z-score in [13] is 0.0437; in assay [14] it was 1.31 (inactive); in [15] it was 1.19 (inactive); in [17] it was 1.23 (inactive); in assay [18], 0.723 (inactive); in assay [19] it was -0.34 (inactive). This molecule also had a z-score in [20] of 1.17. In addition, the composite z-score in [16] is -2.8 (inactive).
As to `O=C(NCC(F)(F)F)[C@@H]1c2ccccc2C(=O)N(C2Cc3ccccc3C2)[C@H]1c1ccc(CO)cc1`, the z-score in [1] was 1.23 (inactive); in [2], -1.23; in assay [3], 2.25; in [4] it was 0.752; in assay [5] it was -0.016; in assay [6], 0.557. Moreover, the z-score in assay [7] is -1.11; in assay [8], 3.1; in assay [9], 0.676 (inactive); in assay [10] it was 0.0903; in [11], -0.0546; in assay [12], 1.05 (inactive). Further, the z-score is 0.983 in assay [13]; -1.06 (inactive) in assay [14]; 1.49 (inactive) in [15]; -0.763 (inactive) in assay [17]; 0.46 (inactive) in [18]; 0.249 (inactive) in [19]. Besides, the z-score in [20] worked out at 1.61. The composite z-score in assay [16] was -1.16 (inactive).
Turning to `C=C(C(=O)CC[C@@H](OC(C)=O)c1ccccc1OCCO)C(C)C`, the z-score in assay [1] was -0.759 (inactive); in assay [2] it was -2.43; in assay [3], -0.646; in [4] it was -0.161; in assay [5], -0.9; in [6] it was -0.951. Moreover, the z-score in [7] is 0.0365; in assay [8], -0.75; in assay [9], 0.544 (inactive); in [10], -0.0109; in assay [11], 0.0542; in assay [12], 0.788 (inactive). Further, the z-score is 0.166 in assay [13]; -13 (active) in assay [14]; 0.932 (inactive) in assay [15]; 0.0933 (inactive) in assay [17]; 1.33 (inactive) in [18]; 0.928 (inactive) in assay [19]. The z-score in [20] stood at 1.57. In addition, the composite z-score in assay [16] is -3.59 (inactive).
On to `NCCCCCNC(=O)[C@H]1C[C@H]2C(=O)NCC(=O)N2[C@H]1c1ccc(O)cc1`, for which the z-score was -1.24 (inactive) in assay [1]; 0.566 in assay [2]; -0.0704 in assay [3]; 1.46 in assay [4]; -0.252 in assay [5]; -0.249 in assay [6]. The z-score was 0.502 in [7]; 0.848 in assay [8]; -0.36 (inactive) in [9]; -0.806 in [10]; 0.231 in assay [11]; 0.518 (inactive) in assay [12]. The z-score in [13] is -1.2; in assay [14], 0.375 (inactive); in assay [15], 0.352 (inactive); in assay [17], 0.774 (inactive); in assay [18] it was 0.172 (inactive); in assay [19], 0.214 (inactive). Besides, the z-score in assay [20] amounted to 1.18. For the same molecule, the composite z-score in assay [16] was -0.0658 (inactive).
